The source of these data is PubChem BioAssay (EPA / NIEHS).

Inconclusive results are not listed. Calls of active or inactive are those of the source. The calls were made as follows: active = hit-call score of the fitted dose curve at least 0.9, where 1 is the maximum; inconclusive = response in the unintended direction; inactive = score below 0.9.

Read-out in the assay: organic anion transporter (SLCO1B1), SLCO1B1 (gene 10599)
In words: CLD_SLCO1B1_48hr: CellzDirect (CLD) Gene Expression Assay for organic anion transporter (SLCO1B1) at 48 hours (AID 2283707). In outline: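 Primary human hepatocytes from two donor preparations dosed daily for two days with multiple concentrations, 0.2% DMSO vehicle. SLCO1B1 mRNA at 48 h by quantitative nuclease protection assay, chemiluminescence; gain-of-signal fitted versus DMSO.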
`C[N+]1(C)CCCCC1`: the compound was called inactive.
For `CCC(CC)Nc1c([N+](=O)[O-])cc(C)c(C)c1[N+](=O)[O-]`, the outcome was inactive.
Regarding `Cc1nn(-c2cc(NS(C)(=O)=O)c(Cl)cc2Cl)c(=O)n1C(F)F`, the compound was classed as inactive.
In the case of `CCc1cnc(C2=NC(C)(C(C)C)C(=O)N2)c(C(=O)O)c1` (stereo unspecified), the result was inactive.
As for `O=C(O)c1cc(Oc2ccc(C(F)(F)F)cc2Cl)ccc1[N+](=O)[O-]`, the compound was called inactive.
In the case of `Nc1c(Cl)cc([N+](=O)[O-])cc1Cl` it was “inactive”; in that of `S=C1NCCN1`, “inactive”.
On to `CCOC(=O)CC(SP(=O)(OC)OC)C(=O)OCC` (stereo unspecified), for which the result was inactive.
The entry for `CCCOc1nn(C(=O)NS(=O)(=O)c2ccccc2C(=O)OC)c(=O)n1C` is “inactive”; for `CCCCOC(=O)c1ccccc1C(=O)O` it is “inactive”.
In the case of `CN(C)NC(=O)CCC(=O)O` it was “inactive”; in that of `CC(Oc1cccc(Cl)c1)C(=O)O` (stereo unspecified), “inactive”; in that of `CCC(=NOC/C=C/Cl)C1=C(O)CC(C2CCOCC2)CC1=O` (stereo unspecified), “inactive”.
The entry for `CC[C@H](C)[C@H]1O[C@]2(C=C[C@@H]1C)C[C@@H]1C[C@@H](C/C=C(\C)[C@@H](O[C@H]3C[C@H](OC)[C@@H](O[C@H]4C[C@H](OC)[C@@H](NC)[C@H](C)O4)[C@H](C)O3)[C@@H](C)/C=C/C=C3\CO[C@@H]4[C@H](O)C(C)=C[C@@H](C(=O)O1)[C@]34O)O2` is “inactive”; for `CCCCN(CC)c1c([N+](=O)[O-])cc(C(F)(F)F)cc1[N+](=O)[O-]` it is “inactive”; for `CN(C)[C@@H]1C(=O)C(C(N)=O)=C(O)[C@@]2(O)C(=O)C3=C(O)c4c(O)cccc4[C@@](C)(O)[C@H]3[C@H](O)[C@@H]12` it is “inactive”.
